Test results reported in PubChem BioAssay (NCATS).
Results filed as inconclusive are left out. The source made the active and inactive calls. Unless noted, calls follow the shape of the dose curve; as a rule, active = well fitted curve in the direction sought with a large enough effect; inconclusive = small, poorly fitted or top-dose-only effect, or another doubt; inactive = no such curve, though single readings can be large; an effect the other way counts as inactive or inconclusive.

Experiments:
[1] = Cytotoxicity counterscreen for inhibitors of SARS-CoV-2 cell entry (AID 1645845; calls by dose curve; also: nearly all actives have a fitted effect of over 50% in size)
How it was run: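 48 h compound treatment (after 1 h preincubation), HEK293-ACE2 cells, 37 C/5% CO2; ATP luminescence endpoint; normalized to cell wells and media blanks.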

[2] = Primary qHTS to identify inhibitors of SARS-CoV-2 cell entry (AID 1645846; calls by dose curve; also: nearly all actives have a fitted effect of over 45% in size); settings: activity change, negative = inhibition: at 57.1 µM (top of the series) unless noted
How it was run: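 HEK293-ACE2 (Expi293F, stable hACE2), 1500 cells/well, o/n 37C; cpd 23 nL pin, 1 h; MLV-PP w/ SARS-CoV-2-S (Wuhan-Hu-1, Δ19 C-term); 48 h 37C; Bright-Glo luminescence; normalized vs S-PP and bald PP.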

[3] = system: CRL-7250; test: qHTS assay to identify novel small-molecules to repurpose for Merkel cell carcinoma treatment (AID 1296009); settings: MCC and control cell lines, CellTiter-Glo viability, 72 h; series mostly up to 92 µM; also: nearly all actives have a fitted effect of over 60% in size
How it was run: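 72 hr, 37 degree celsius; NPC 8-pt / MIPE 11-pt dose response; compound pinned in DMSO; CellTiter-Glo, 10 min RT, luminescence; normalized to no-cell and DMSO controls.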

[4] = P-glycoprotein substrates identified in KB-8-5-11 adenocarcinoma cell line, qHTS therapeutic library screen (AID 1346987); also: potency is read from the fitted curve at half-maximal effect; nearly all actives have a fitted effect of over 65% in size
How it was run: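 KB-8-5-11, a colchicine-selected P-gp-overexpressing KB-3-1 subline, was grown without colchicine for the assay. Cells were seeded at 500 cells/well, dosed in concentration-response and incubated 72 h at 37 degree C, 5% CO2. Viability was read by CellTiter-Glo luminescence.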

[5] = system: Zika virus NS2B-NS3 protease (linked construct); test: Primary screen NINDS Rhodamine qHTS for Zika virus inhibitors (AID 1347160); also: nearly all actives have a fitted effect of over 55% in size
How it was run: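 Kinetic fluorescence (Ex 480 nm, Em 540 nm) over 15 min with 1.5 microM Rhodamine110 peptide and 25 nM linked protease.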

[6] = target: Calcium and integrin-binding protein 1 (Homo sapiens) (UniProt Q99828); test: Primary qHTS for Identification of Calcium Integrin Binding Protein 1 (CIB1) Competitor (AID 1508620);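 also: GST tagged CIB1 binding a fluorescein labelled alphaIIb integrin peptide tracer; top concentration of the series differs between compounds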
Sequence of Calcium and integrin-binding protein 1 (Homo sapiens) (Q99828 whole entry, looked up): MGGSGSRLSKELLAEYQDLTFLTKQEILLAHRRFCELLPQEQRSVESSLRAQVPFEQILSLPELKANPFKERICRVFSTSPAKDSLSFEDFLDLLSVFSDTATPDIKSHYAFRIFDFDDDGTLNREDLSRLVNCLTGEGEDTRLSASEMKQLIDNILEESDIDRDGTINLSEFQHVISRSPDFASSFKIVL
How it was run: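 CIB1-GST (1 uM final) and compound incubated 15 min at room temperature before adding FITC-alphaIIb peptide tracer (100 nM final). Competition for binding read by fluorescence polarization (ex 480, em 540) after another 15 min at room temperature.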

[7] = Primary qHTS for inhibitors of nuclear receptor binding SET domain protein 2 (NSD2) in an RCH-ACV wild type WT cells (2C) (AID 1645877); also: potency is read from the fitted curve at half-maximal effect; nearly all actives have a fitted effect of over 70% in size
[8] = target: Glutathione peroxidase 1 (Homo sapiens) (UniProt P07203); test: Primary qHTS Assay for Inhibitors of Recombinant Selenoprotein Glutathione Peroxidase 1 (GPX1) (AID 1845191); also: nearly all actives have a fitted effect of over 65% in size
Sequence of Glutathione peroxidase 1 (Homo sapiens) (P07203 whole entry, looked up): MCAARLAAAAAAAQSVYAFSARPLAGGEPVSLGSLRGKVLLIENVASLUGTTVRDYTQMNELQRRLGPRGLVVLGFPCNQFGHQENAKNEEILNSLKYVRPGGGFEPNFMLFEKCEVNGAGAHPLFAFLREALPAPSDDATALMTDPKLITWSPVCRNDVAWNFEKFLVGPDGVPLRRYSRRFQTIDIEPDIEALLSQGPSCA
How it was run: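 10 nM GPX1 + cpd, 30 min RT; start w/ 1 mM GSH, 0.5 mM cumene hydroperoxide, 0.5 mM NADPH, 100 nM GR, 0.01% BSA; buffer 50 mM Tris-HCl pH 7.5, 2 mM EDTA, 150 mM NaCl; Fl 340/450, 0 & 15 min.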

[9] = target: Phospholipid hydroperoxide glutathione peroxidase GPX4 (Homo sapiens) (UniProt P36969); test: Primary qHTS Assay for Inhibitors of Recombinant Selenoprotein Glutathione Peroxidase 4 (GPX4) (AID 1845192); also: nearly all actives have a fitted effect of over 65% in size
Sequence of Phospholipid hydroperoxide glutathione peroxidase GPX4 (Homo sapiens) (P36969 whole entry, looked up): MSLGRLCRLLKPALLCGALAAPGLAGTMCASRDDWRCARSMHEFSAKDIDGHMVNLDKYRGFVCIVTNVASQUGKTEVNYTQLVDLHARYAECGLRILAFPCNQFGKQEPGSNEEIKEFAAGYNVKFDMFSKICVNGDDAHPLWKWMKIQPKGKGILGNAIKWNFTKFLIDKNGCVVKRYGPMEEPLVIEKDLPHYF
How it was run: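 NADPH consumption, followed by fluorescence at 340/450 nm between 0 and 15 min, reports GPX4 activity via coupled glutathione reductase (100 nM). Enzyme 200 nM was pre-exposed to compound 30 min; 0.5 mM cumene hydroperoxide and 1 mM GSH served as substrates.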

[10] = target: Luciferin 4-monooxygenase (Photinus pyralis) (UniProt P08659); test: Primary firefly luciferase (FLuc) qHTS assay for identification of artifact compounds. (AID 1845220); settings: outcome: dose series up to 54.1 µM unless noted; also: nearly all actives have a fitted effect of over 60% in size
How it was run: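 Cell-free, 1536-well qHTS. Buffer pH 7.6 with 0.01% Tween-20 and 0.05% BSA; 10 uM D-luciferin, 10 uM ATP; 10 nM P. pyralis luciferase; luminescence after 5 min.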

[11] = Primary fluorescence-based thiol-reactive (MSTI) qHTS assay for identification of artifact compounds. (AID 1845221); also: nearly all actives have a fitted effect of over 65% in size; also: potency is read from the fitted curve at half-maximal effect
How it was run: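 qHTS titration of compound; 4 uM MSTI, PBS pH 7.4, 2% DMSO; 1 h RT, dark; fluorescence 525/598 nm; normalized to Acetyl-MSTI and MSTI; 4-parameter Hill fit.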

[12] = system: Nanoluciferase (engineered Oplophorus gracilirostris luciferase); test: Primary Nanoluciferase (NLuc) qHTS assay for identification of artifact compounds. (AID 1845222)
How it was run: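 Compounds are pinned into diluted (1:55) conditioned medium of NLuc-expressing S16 cells and held 15 min at room temperature protected from light. Nano-Glo substrate follows, and luminescence is read 5 min later.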

[13] = Primary redox qHTS assay for identification of artifact compounds. (AID 1845223)
How it was run: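 Amplex Red (25 uM) and HRP (250 mU/mL) in HBSS, with compounds for 15 min, then 250 uM DTT for 30 min, room temperature, dark. Fluorescence 525/598 nm read; normalized to DMSO and 10 uM DA3003; Hill fit.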

[14] = system: C33A; test: Primary qHTS to identify gynecologic anti-cancer compounds using libraries of approved drugs and bioactive compounds (AID 1345084); settings: Gynecologic cancer cell panel viability, ATPlite luminescence, 48 h; series mostly up to 57.5 µM; also: nearly all actives have a fitted effect of over 55% in size
How it was run: (§1)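 Cells, 1,000 per well, were allowed to settle for 16 h at 37 C before compound addition. Five concentrations were tested for 48 h, and viability was read by ATPlite luminescence after 15 min at room temperature.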

[15] = system: CAOV3; test: as above; settings: Gynecologic cancer cell panel viability, ATPlite luminescence, 48 h; series mostly up to 57.5 µM
How it was run: as §1

[16] = system: CASKI; test: as above; settings: Gynecologic cancer cell panel viability, ATPlite luminescence, 48 h; series mostly up to 57.5 µM
How it was run: as §1

[17] = system: Es-2; test: as above; settings: Gynecologic cancer cell panel viability, ATPlite luminescence, 48 h; series mostly up to 57.5 µM
How it was run: as §1

[18] = system: HeLa; test: as above; settings: Gynecologic cancer cell panel viability, ATPlite luminescence, 48 h; series mostly up to 57.5 µM
How it was run: as §1

[19] = system: JEG-3; test: as above; settings: Gynecologic cancer cell panel viability, ATPlite luminescence, 48 h; series mostly up to 57.5 µM
How it was run: as §1

[20] = system: OV90; test: as above; settings: Gynecologic cancer cell panel viability, ATPlite luminescence, 48 h; series mostly up to 57.5 µM
How it was run: as §1

[21] = system: Tov-21-G; test: as above; settings: Gynecologic cancer cell panel viability, ATPlite luminescence, 48 h; series mostly up to 57.5 µM
How it was run: as §1

[22] = system: Tov112D; test: as above; settings: Gynecologic cancer cell panel viability, ATPlite luminescence, 48 h; series mostly up to 57.5 µM
How it was run: as §1

[23] = system: Zika virus NS2B-NS3 protease (unlinked complex); test: Primary screen GU Rhodamine qHTS for Zika virus inhibitors: Unlinked NS2B-NS3 protease assay (AID 1347159); also: nearly all actives have a fitted effect of over 60% in size
How it was run: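 A qHTS format was used, with compound concentrations ranging up to 114 microM. Each compound was preincubated with 25 nM NS2B-NS3 protease, and the substrate was then added at 1.5 microM. Curves were fitted with a 4-parameter Hill model.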

[24] = target: Cytochrome P450 2D6 (Homo sapiens) (UniProt P10635); test: Cytochrome P450 family 2 subfamily D member 6 (CYP2D6) small molecule antagonists: luciferase biochemical (cell-free) qHTS assay (AID 1645840; active = well fitted curve in the direction sought with a large enough effect in the repeat runs; an effect the other way counts as inactive or inconclusive; also: potency is read from the fitted curve at half-maximal effect; nearly all actives have a fitted effect of over 55% in size)
Sequence of Cytochrome P450 2D6 (Homo sapiens) (P10635 whole entry, looked up): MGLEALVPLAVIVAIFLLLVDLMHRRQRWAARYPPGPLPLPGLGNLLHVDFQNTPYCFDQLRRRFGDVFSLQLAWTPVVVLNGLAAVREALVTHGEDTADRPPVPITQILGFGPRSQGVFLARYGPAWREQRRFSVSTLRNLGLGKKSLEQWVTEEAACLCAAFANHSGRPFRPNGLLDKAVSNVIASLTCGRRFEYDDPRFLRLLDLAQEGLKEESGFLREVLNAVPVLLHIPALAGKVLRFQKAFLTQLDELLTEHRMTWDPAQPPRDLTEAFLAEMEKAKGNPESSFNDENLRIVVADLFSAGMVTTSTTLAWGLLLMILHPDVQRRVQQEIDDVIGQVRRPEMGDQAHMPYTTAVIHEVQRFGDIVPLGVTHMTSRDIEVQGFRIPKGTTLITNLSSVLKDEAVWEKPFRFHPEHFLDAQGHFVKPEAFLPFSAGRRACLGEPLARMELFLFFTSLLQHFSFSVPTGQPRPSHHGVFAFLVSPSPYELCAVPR
How it was run: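 P450-Glo luminescent screen: recombinant CYP2D6 enzyme–proluciferin substrate mix preincubated with compound 10 min at room temperature, then NADPH regeneration added for 1 h at room temperature. Detection reagent added for 20 min; luciferin light read as relative luminescence units.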

[25] = system: Hek293T; test: Primary qHTS to identify gynecologic anti-cancer compounds using libraries of approved drugs and bioactive compounds (AID 1345084); settings: Gynecologic cancer cell panel viability, ATPlite luminescence, 48 h, control line for the selectivity index; series mostly up to 57.5 µM; also: nearly all actives have a fitted effect of over 55% in size
How it was run: as §1

[26] = system: PA-1; test: as above; settings: Gynecologic cancer cell panel viability, ATPlite luminescence, 48 h; series mostly up to 57.5 µM
How it was run: as §1

[27] = Primary qHTS for inhibitors of nuclear receptor binding SET domain protein 2 (NSD2) in an isogenic RCH-ACV NSD2 p.E1099K mutant (9B) (AID 1645876); also: potency is read from the fitted curve at half-maximal effect; nearly all actives have a fitted effect of over 70% in size
[28] = system: astro; test: Drug repurposing screens with cells derived from glioblastoma tumor samples (AID 1345199); settings: viability, ATP luminescence, 48 h; series mostly up to 45.9 µM; also: nearly all actives have a fitted effect of over 40% in size
How it was run: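 Four patient lines of CD133+ GBM neurospheres were screened at several concentrations; hits were retested in those lines plus three slower-growing GBM lines, using 48-hour treatment and ATP-based viability.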

CCN(c1cc(C#CCN2CCOCC2)cc(C(=O)NCc2c(C)cc(C)[nH]c2=O)c1C)C1CCC(N(C)CCOC)CC1 (stereo not given)
inactive: Potency [1] | Potency [2] | Potency [3]

COc1ccc(-c2cnc3c(-c4cccc5ncccc45)cnn3c2)cc1
inactive: Potency [1] | Potency [2] | Potency [3]

CCCCOc1nc(N)c2c(n1)N(Cc1cccc(CN3CCCC3)c1)CC(=O)N2
-22.5%: activity change, negative = inhibition [2]
inactive: Potency [1] | Potency [3]

c1cc(-c2cnn3cc(-c4ccc(N5CCNCC5)cc4)cnc23)c2cccnc2c1
inactive: Potency [1] | Potency [2] | Potency [3]

C=CC(C)(C)C12C=C(O)C(=O)N3/C(=C\c4cnc[nH]4)C(=O)NC31N(OC)c1ccccc12 (stereo not given)
inactive: Potency [5] | Potency [6] | Potency [8] | Potency [9] | outcome [10] inactive [at 25.7 µM] | Potency [12] | Potency [13] | Potency [14] | Potency [15] | Potency [16] | Potency [17] | Potency [18] | Potency [19] | Potency [20] | Potency [21] | Potency [22]
active: Potency [4] 7.96 µM | Potency [7] 10 µM | Potency [11] 4.12 µM

Cc1c(-c2ccnn2C)cc(C(=O)NCc2ccc(S(C)(=O)=O)cn2)c(=O)n1-c1cccc(C(F)(F)F)c1
inactive: Potency [2] | Potency [3]

COCCCc1sc(-c2ccccc2)nc1C(=O)Nc1ccccc1-c1nc2cc(CN3CCCC3)cnc2s1
inactive: Potency [1] | Potency [2] | Potency [3]

C[C@@H](CN1CCC(n2c(=O)[nH]c3cc(Br)ccc32)CC1)NC(=O)[C@@H]1C[C@H]1c1ccccc1
inactive: Potency [23] | Potency [5] | Potency [6] | Potency [8] | Potency [9] | outcome [10] | Potency [11] | Potency [12] | Potency [14] | Potency [15] | Potency [16] | Potency [17] | Potency [18] | Potency [25] | Potency [19] | Potency [20] | Potency [26] | Potency [21] | Potency [22]
active: Potency [4] 20.6 µM | Potency [24] 13.5 µM

O=C1C(c2c(O)[nH]c3ccccc23)=Nc2ccccc21
inactive: Potency [1] | Potency [2] | Potency [3]

CNc1nc(C)nc(N[C@H]2CCC[C@@H](C(=O)NCc3ccc(C#N)cc3C(F)(F)F)C2)n1
inactive: Potency [1] | Potency [2] | Potency [3]

CN(C(=O)CN1C(=O)COc2cc(Cl)c(Cl)cc21)[C@@H](CN1CCCC1)c1ccc(-c2cccc(C(N)=O)c2)cc1
active: Potency [24] 16.9 µM | Potency [27] 8.17 µM
inactive: Potency [23] | Potency [5] | Potency [6] | Potency [8] | Potency [9] | outcome [10] | Potency [11] | Potency [12] | Potency [13] | Potency [18] | Potency [21]

CCNC(=O)CCC/C=C\C[C@@H]1[C@@H](/C=C/C(O)CCc2ccccc2)[C@@H](O)C[C@@H]1O (stereo not given in full)
-23.1%: activity change, negative = inhibition [2]
inactive: Potency [1] | Potency [3]

O=C(NCCN1CCC2(CC1)C(=O)NCN2c1cccc(F)c1)c1ccc2ccccc2c1
inactive: Potency [23] | Potency [5] | Potency [6] | Potency [8] | Potency [9] | outcome [10] | Potency [11] | Potency [12] | Potency [13] | Potency [14] | Potency [15] | Potency [16] | Potency [17] | Potency [18] | Potency [25] | Potency [19] | Potency [20] | Potency [26] | Potency [21] | Potency [22]
active: Potency [24] 2.68 µM | Potency [27] 9.16 µM | Potency [7] 9.16 µM

CC[C@@H](C)[C@H]1C(=O)O[C@H](C(C)C)C(=O)N(C)[C@@H]([C@@H](C)CC)C(=O)O[C@H](C(C)C)C(=O)N(C)[C@@H]([C@H](C)CC)C(=O)O[C@H](C(C)C)C(=O)N1C
active: Potency [27] 4.3 µM | Potency [7] 1.71 µM
inactive: Potency [6] | Potency [8] | Potency [9] | outcome [10] inactive [at 25.7 µM] | Potency [11] | Potency [12] | Potency [13] | Potency [19]

CC(C)N(C[C@H]1O[C@@H](n2cnc3c(N)ncnc32)[C@H](O)[C@@H]1O)C1CC(CCc2nc3ccc(C(C)(C)C)cc3[nH]2)C1 (stereo not given in full)
inactive: Potency [1] | Potency [2] | Potency [3]

Cc1cccc(Oc2cnc(=O)[nH]c2)c1
inactive: Potency [1] | Potency [3]
-20%: activity change, negative = inhibition [2]

CCCOc1ccn2c(C(C)=O)cc(-c3ccccc3S(C)(=O)=O)c2c1
inactive: Potency [1] | Potency [2] | Potency [3]

Cc1nn(C)c2c1C(c1ccc(C(F)(F)F)cc1)C(C#N)=C(N)O2 (stereo not given)
inactive: Potency [1] | Potency [2] | Potency [3]

c1ccc2c(c1)Sc1ccccc1N2C[C@@H]1CN2CCC1CC2
inactive: Potency [28]

OC[C@H]1O[C@@H](Oc2cc(O)cc(/C=C/c3ccc(O)cc3)c2)[C@H](O)[C@@H](O)[C@@H]1O
inactive: Potency [1] | Potency [2] | Potency [3]

C=C1C(=O)OC(CCCCCCCC)C1C(=O)O (stereo not given)
inactive: Potency [1] | Potency [3]
